# Results filed as inconclusive are left out. Values without a mark were called inactive. Activity calls are given as the source filed them. Calls come from the whole dose curve; as a rule, active = well fitted activation curve with a large enough effect; inconclusive = small, poorly fitted or top-dose-only effect; inactive = no such curve, though single readings can be large or run the other way. Peptide text beside a SMILES is read from it.
# Molecular target: Cellular tumor antigen p53 (Homo sapiens) (UniProt P04637)
# Assay: Primary qHTS for small molecule compounds that upregulate eGFP-tagged delta133p53alpha (in N-terminal) cells. (AID 2060322); note: nearly all actives have a fitted effect of over 75% in size;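 for activation: series mostly up to about 56 µM; 0% = DMSO vehicle and 100% = reference activator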
# Settings: NCI-H358 eGFP-delta133p53alpha fluorescence, 24 h; activation: hits give high values
# Procedure, shortened: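 NCI-H358 cells pre-induced 24 h with 10 ng/ml doxycycline to express N-terminal eGFP-delta133p53alpha, then dosed 24 h at 37C without doxycycline; fixed, Hoechst-stained, GFP intensity by laser scanning cytometry, normalized to DMSO (0%) and 57.5 uM 5-azacytidine (100%).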
# Potency is the fitted concentration of half-maximal effect.
# Cellular tumor antigen p53 (Homo sapiens), sequence (P04637 whole entry, looked up): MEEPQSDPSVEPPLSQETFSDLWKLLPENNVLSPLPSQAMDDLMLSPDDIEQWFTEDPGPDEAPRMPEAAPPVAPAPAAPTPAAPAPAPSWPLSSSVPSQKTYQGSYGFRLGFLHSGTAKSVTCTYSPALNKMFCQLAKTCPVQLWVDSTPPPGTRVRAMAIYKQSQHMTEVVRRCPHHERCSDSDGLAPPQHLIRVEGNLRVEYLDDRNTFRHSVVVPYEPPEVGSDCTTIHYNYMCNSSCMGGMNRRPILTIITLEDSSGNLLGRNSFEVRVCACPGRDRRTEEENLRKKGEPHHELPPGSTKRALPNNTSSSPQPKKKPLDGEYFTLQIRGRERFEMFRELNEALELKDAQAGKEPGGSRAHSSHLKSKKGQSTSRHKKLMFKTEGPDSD
Structure (SMILES),activation,Potency
COC(=O)C1=CO[C@@H](O[C@@H]2O[C@H](CO[C@@H]3O[C@H](CO)[C@@H](O)[C@H](O)[C@H]3O)[C@@H](O)[C@H](O)[C@H]2O)[C@@H]2C(CO)=CC[C@H]12,8.4%,–
C/C=C(/C)C(=O)O[C@@H]1C[C@@H](OC(=O)/C(C)=C\C)[C@@]2(C)C3C(=O)C=C(C)C2C3C1(C)C,-3.57%,–
C=C[C@@]1(C)CC(=O)C2[C@](C)(O1)[C@@H](OC(C)=O)[C@@H](O)[C@H]1C(C)(C)CCC[C@]21C (stereo not given in full),-4.33%,–
C/C=C1\[C@H](O[C@@H]2O[C@H](CO)[C@@H](O)[C@H](O)[C@H]2O)OC=C(C(=O)O)[C@H]1CC(=O)OCCc1ccc(O)cc1,0.763%,–
C=C(C(=O)O)C1CCC2(C)CCCC(C)(O)C2C1 (stereo not given),-5.36%,–
N#CC1C(=O)Nc2scc(-c3ccc(-c4ccccc4O)cc3)c2C1=O (stereo not given),17%,–
C/C=C/C=C/C(O)=C1/C(=O)[C@]2(C)C(=O)[C@@](C)(O)[C@H]1[C@H]([C@@]1(C)OC(=O)C(C)=C1O)[C@H]2C(=O)CC/C=C/C,-10.7%,–
O=C(O)CC1(O)C(=O)Nc2ccccc21 (stereo not given),1.79%,–
O=C(O)Cc1cn([C@@H]2OC[C@@H](O[C@@H]3O[C@H](CO)[C@@H](O)[C@H](O)[C@H]3O)[C@H](O)[C@H]2O[C@@H]2O[C@H](CO)[C@@H](O)[C@H](O)[C@H]2O)c2ccccc12,-7.63%,–
Cc1cc(NC(=O)c2cccc(NC(=O)/C=C/CN(C)C)c2)ccc1Nc1nccc(-c2cccnc2)n1,–,26.9 µM (active)
CC1CCC2(CO)C(C(=O)O)=CCCC2C1(C)CCc1ccoc1 (stereo not given),14.3%,–
CCN(CCN(C)C)C(=O)CNCc1cc(C(N)=O)ccn1,-3.67%,–
Nc1nc2c(ncn2CCC(CO)CO)c(=O)[nH]1,-5.36%,–
C=C1C(=O)O[C@@H]2/C=C(\C)CC/C=C(\C)CC[C@@H]12,–,21.3 µM (active)
C[C@H](/C=C/[C@@]1(O)[C@H](C)CC(=O)CC1(C)C)O[C@@H]1O[C@H](CO[C@@H]2OC[C@@H](O)[C@H](O)[C@H]2O)[C@@H](O)[C@H](O)[C@H]1O,-6.11%,–
CC(=O)NCc1cccc(OC[C@@H](O)CNCCc2ccc(NS(=O)(=O)c3ccccc3)cc2)c1,8.93%,–
C=C1CC23CC1CCC2C12OC(=O)C(C)(C(O)CC1O)C2C3C(=O)O (stereo not given),-7.14%,–
O=C(O)C(Cc1ccccc1)NC(=O)C1CCCN1 (stereo not drawn) (H-Pro-Phe-OH; configuration not given here),-13.7%,–
COc1cc(C)c(C(=O)O[C@H]2[C@@H](OC(C)=O)[C@H](n3ccc(=O)[nH]c3=O)O[C@@H]2CO)c(OC)c1,-10.7%,–
CC1(C)CC[C@]2(C(=O)O[C@@H]3O[C@H](CO)[C@@H](O)[C@H](O)[C@H]3O)[C@H](O)C[C@]3(C)C(=CCC4[C@@]5(C)CC[C@H](O[C@@H]6OC[C@@H](O)[C@H](O)[C@H]6O)[C@@](C)(C(=O)O)C5CC[C@]43C)[C@@H]2C1 (stereo not given in full),-16.8%,–

Structure (SMILES),activation,Potency
CC(C)=CCC[C@](C)(O[C@@H]1O[C@H](CO)[C@@H](O)[C@H](O)[C@H]1O)[C@H]1CC[C@]2(C)[C@@H]1[C@H](O)CC1[C@@]3(C)CC[C@H](O)C(C)(C)C3[C@@H](O[C@@H]3O[C@H](CO)[C@@H](O)[C@H](O)[C@H]3O[C@@H]3OC[C@@H](O)[C@H](O)[C@H]3O)C[C@]12C (stereo not given in full),-15.3%,–
CS/C=C/C(=O)O[C@@H]1CCC2=CC(=O)C(=C(C)C)C[C@]2(C)[C@H]1C,-1.79%,–
CC(=O)O[C@H]1C[C@@](O)(C(C)C)[C@@H]2[C@@H](OC(=O)c3ccc(O)cc3)CC(C)=CC[C@@]12C,21.4%,–
CC1C(=O)CC2C3CCC(C(=O)O)C12CC3(C)CO (stereo not given),9.92%,–
CN1c2c(nc(N)[nH]c2=O)NC[C@@H]1CNc1ccc(C(=O)N[C@@H](CCC(=O)O)C(=O)O)cc1,-8.33%,–
CC(C)=CCC/C(C)=C/CO[C@@H]1O[C@H](CO[C@@H]2O[C@@H](CO)[C@H](O)[C@H]2O)[C@@H](O)[C@H](O)[C@H]1O,-29.5%,–
NC1CCCCN(c2c(F)cc3c(=O)c(C(=O)O)cn(C4CC4)c3c2Cl)C1 (stereo not given),-8.59%,–
CC(=O)OCCC(C)CCC1C(C)(O)CCC2C(C)(C)CCCC21C (stereo not given),6.87%,–
CC1(C)COC(=O)[C@@H]1O[C@@H]1O[C@H](CO)[C@@H](O)[C@H](O)[C@H]1O,-11.6%,–
C[C@@H]1O[C@@H](O[C@H]2[C@H](OC(=O)[C@]34CCC(C)(C)C[C@H]3C3=CCC5[C@@]6(C)C[C@H](O)[C@H](O[C@@H]7O[C@H](C(=O)O)[C@@H](O)[C@H](O)[C@H]7O)[C@@](C)(CO)C6[C@H](O)C[C@@]5(C)[C@]3(C)C[C@H]4O)O[C@@H](CO)[C@@H]2O)[C@H](O)[C@H](O)[C@H]1O[C@@H]1OC[C@@H](O)[C@H](O[C@H]2OC[C@](O)(CO)[C@H]2O)[C@H]1O (stereo not given in full),21.4%,–
C=CC1(C)CC(OC(=O)C(=C)C(O)COC(C)=O)C(C(=C)C(=O)OC)C(O)C1C(=C)CO (stereo not given),-2.29%,–
COc1c(C)c(OCC=C(C)C)cc2c1CNC2=O,-19.8%,–
C=C1C(OC(C)=O)C(=O)C2C(C)(C)C(OC(C)=O)CCC2(C)C1CC(OC(C)=O)/C(C)=C/COC(C)=O (stereo not given),17.6%,–
C=C1C(OC(C)=O)[C@@]23CCC4[C@](C)(C(=O)O)CCC[C@@]4(C)[C@]2(O)CC[C@H]1C3 (stereo not given in full),8.93%,–
C[C@]12CC/C(=N\OCC(=O)O)C=C1CC[C@@H]1[C@@H]2[C@@H](O)C[C@@]2(C)[C@H]1CC[C@]2(O)C(=O)CO,5.67%,–
COC(=O)C1=CO[C@@H](O[C@@H]2O[C@H](CO)[C@@H](O)[C@H](O)[C@H]2O)[C@@H]2[C@@H](C(=O)OC)[C@@H](O)C(O)[C@H]12 (stereo not given in full),-19.8%,–
COC(=O)/C=C/C12COC(C)(C)C1C(O)C(OC(C)=O)C1(C)C2CCC2(C)C(c3ccoc3)OC(=O)C3OC321 (stereo not given),11.5%,–
C/C=C(\C)C(=O)OCC1OC(OC2OC(CO)C(O)C(O)C2O)C(O)C(O)C1O (stereo not given),-16.8%,–
CC(=O)O[C@@H]1C[C@@H](C)[C@](O)(CCC2=CC(=O)OC2)[C@@]2(C)CCCC(C)(C)C12 (stereo not given in full),-29.8%,–
C/C(=C\CCC(C)CCO)C(=O)OC[C@H]1O[C@@H](O[C@@H]2OC=C(C(=O)O)[C@H]3CC[C@](C)(O)[C@@H]23)C(O)[C@@H](O)C1O (stereo not given in full),-20.5%,–
